# Test results: ChEMBL document CHEMBL1961873, “Compounds: GSK PKIS; Assays: Nanosyn kinase panel” (2012)
# Columns and labels:
# [1] = molecular target: Sphingosine kinase 1 (Homo sapiens) (UniProt Q9NYA1); conditions: at 1 µM;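 also: mean SPHK1 inhibition value reported from the GSK PKIS kinase panel screen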
# [2] = molecular target: T1, Sphingosine kinase 2 (Homo sapiens) (UniProt Q9NRA0); conditions: at 0.1 µM
# T1 sequence (whole entry): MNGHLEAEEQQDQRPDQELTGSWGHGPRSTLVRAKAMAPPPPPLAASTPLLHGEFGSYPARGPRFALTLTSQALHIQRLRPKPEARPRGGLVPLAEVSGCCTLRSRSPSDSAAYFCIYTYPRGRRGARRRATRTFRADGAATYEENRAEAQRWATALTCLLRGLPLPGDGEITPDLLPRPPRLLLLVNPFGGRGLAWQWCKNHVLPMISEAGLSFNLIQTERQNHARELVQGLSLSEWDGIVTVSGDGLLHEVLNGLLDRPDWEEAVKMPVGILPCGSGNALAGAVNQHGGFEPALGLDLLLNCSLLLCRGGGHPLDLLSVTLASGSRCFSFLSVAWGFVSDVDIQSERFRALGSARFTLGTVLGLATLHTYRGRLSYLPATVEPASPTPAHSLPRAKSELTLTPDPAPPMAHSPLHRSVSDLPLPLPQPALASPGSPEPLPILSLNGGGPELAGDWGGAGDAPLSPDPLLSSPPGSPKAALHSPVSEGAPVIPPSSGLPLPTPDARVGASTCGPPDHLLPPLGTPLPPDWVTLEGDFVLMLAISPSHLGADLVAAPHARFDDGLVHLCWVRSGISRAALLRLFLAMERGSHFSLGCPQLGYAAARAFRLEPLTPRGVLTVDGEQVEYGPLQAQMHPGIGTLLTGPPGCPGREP
# [3] = molecular target: T1, Sphingosine kinase 2 (Homo sapiens); conditions: at 1 µM
# [4] = molecular target: Casein kinase II subunit alpha (Homo sapiens) (UniProt P68400); conditions: at 0.1 µM
# [5] = molecular target: Casein kinase II subunit alpha (Homo sapiens) (UniProt P68400); conditions: at 1 µM
# [6] = molecular target: T2, Inhibitor of nuclear factor kappa-B kinase subunit alpha (Homo sapiens) (UniProt O15111); conditions: at 0.1 µM
# T2 sequence (whole entry): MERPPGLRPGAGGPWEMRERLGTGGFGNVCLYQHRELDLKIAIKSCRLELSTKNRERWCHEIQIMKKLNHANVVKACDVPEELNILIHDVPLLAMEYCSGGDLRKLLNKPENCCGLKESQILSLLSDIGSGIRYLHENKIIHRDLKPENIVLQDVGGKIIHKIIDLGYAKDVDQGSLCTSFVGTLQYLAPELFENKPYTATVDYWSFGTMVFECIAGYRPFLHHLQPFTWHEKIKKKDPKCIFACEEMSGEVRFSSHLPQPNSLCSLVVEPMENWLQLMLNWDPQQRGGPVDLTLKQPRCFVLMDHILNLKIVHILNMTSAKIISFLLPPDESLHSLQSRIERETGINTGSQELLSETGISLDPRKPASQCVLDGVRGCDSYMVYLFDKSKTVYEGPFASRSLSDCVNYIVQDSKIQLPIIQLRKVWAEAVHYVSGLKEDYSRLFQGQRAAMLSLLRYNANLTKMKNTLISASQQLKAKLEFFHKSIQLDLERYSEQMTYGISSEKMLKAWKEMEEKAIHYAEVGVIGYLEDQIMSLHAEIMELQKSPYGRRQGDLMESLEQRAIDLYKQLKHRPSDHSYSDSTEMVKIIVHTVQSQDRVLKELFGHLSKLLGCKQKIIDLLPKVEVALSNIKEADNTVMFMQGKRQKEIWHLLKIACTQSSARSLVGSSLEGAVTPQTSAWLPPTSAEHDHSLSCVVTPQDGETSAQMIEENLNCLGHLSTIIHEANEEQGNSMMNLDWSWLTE
# [7] = molecular target: T2, Inhibitor of nuclear factor kappa-B kinase subunit alpha (Homo sapiens); conditions: at 1 µM
# [8] = molecular target: T3, Inhibitor of nuclear factor kappa-B kinase subunit beta (Homo sapiens) (UniProt O14920); conditions: at 0.1 µM
# T3 sequence (whole entry): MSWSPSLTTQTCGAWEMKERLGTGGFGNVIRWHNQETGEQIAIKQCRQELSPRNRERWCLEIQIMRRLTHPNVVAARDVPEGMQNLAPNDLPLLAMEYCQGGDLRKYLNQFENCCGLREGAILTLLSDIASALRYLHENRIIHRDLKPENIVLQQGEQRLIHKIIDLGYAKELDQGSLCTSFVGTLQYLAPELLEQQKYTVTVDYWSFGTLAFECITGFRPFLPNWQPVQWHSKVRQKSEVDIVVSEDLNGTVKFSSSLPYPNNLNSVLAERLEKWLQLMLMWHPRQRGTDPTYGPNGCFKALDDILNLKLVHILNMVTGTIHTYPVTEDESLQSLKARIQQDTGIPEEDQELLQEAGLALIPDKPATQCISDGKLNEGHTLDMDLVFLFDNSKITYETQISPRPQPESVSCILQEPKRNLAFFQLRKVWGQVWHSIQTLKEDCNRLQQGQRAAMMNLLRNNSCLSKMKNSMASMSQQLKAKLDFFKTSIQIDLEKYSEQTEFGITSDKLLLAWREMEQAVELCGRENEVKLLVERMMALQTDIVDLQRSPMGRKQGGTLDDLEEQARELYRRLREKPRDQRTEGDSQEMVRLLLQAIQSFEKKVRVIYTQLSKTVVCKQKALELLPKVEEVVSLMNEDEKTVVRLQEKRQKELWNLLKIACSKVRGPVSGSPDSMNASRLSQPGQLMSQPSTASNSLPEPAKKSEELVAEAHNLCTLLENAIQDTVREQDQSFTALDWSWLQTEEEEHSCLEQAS
# [9] = molecular target: T3, Inhibitor of nuclear factor kappa-B kinase subunit beta (Homo sapiens); conditions: at 1 µM
# [10] = molecular target: T4, Inhibitor of nuclear factor kappa-B kinase subunit epsilon (Homo sapiens) (UniProt Q14164); conditions: at 0.1 µM
# T4 sequence (whole entry): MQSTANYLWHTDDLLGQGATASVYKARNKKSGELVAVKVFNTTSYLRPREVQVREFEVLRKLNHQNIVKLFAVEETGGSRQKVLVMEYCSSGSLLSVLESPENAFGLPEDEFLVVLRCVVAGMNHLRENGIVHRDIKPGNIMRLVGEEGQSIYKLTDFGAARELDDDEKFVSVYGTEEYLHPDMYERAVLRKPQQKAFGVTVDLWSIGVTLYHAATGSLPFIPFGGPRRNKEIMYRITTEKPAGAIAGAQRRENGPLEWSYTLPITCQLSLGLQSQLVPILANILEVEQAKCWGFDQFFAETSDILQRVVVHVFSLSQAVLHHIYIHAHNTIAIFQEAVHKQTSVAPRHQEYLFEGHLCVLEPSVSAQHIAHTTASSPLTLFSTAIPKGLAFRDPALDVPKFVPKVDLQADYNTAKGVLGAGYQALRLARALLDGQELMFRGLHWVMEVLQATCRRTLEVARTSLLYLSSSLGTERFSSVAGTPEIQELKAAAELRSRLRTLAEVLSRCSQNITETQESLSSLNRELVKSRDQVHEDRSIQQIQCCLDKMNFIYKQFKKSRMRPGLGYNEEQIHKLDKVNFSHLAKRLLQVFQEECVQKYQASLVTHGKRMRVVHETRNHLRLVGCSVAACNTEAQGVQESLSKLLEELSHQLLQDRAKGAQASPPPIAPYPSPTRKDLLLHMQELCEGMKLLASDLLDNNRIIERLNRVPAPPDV
# [11] = molecular target: T4, Inhibitor of nuclear factor kappa-B kinase subunit epsilon (Homo sapiens); conditions: at 1 µM
# [12] = molecular target: T5, Serine/threonine-protein kinase Nek1 (Homo sapiens) (UniProt Q96PY6); conditions: at 0.1 µM
# T5 sequence (whole entry): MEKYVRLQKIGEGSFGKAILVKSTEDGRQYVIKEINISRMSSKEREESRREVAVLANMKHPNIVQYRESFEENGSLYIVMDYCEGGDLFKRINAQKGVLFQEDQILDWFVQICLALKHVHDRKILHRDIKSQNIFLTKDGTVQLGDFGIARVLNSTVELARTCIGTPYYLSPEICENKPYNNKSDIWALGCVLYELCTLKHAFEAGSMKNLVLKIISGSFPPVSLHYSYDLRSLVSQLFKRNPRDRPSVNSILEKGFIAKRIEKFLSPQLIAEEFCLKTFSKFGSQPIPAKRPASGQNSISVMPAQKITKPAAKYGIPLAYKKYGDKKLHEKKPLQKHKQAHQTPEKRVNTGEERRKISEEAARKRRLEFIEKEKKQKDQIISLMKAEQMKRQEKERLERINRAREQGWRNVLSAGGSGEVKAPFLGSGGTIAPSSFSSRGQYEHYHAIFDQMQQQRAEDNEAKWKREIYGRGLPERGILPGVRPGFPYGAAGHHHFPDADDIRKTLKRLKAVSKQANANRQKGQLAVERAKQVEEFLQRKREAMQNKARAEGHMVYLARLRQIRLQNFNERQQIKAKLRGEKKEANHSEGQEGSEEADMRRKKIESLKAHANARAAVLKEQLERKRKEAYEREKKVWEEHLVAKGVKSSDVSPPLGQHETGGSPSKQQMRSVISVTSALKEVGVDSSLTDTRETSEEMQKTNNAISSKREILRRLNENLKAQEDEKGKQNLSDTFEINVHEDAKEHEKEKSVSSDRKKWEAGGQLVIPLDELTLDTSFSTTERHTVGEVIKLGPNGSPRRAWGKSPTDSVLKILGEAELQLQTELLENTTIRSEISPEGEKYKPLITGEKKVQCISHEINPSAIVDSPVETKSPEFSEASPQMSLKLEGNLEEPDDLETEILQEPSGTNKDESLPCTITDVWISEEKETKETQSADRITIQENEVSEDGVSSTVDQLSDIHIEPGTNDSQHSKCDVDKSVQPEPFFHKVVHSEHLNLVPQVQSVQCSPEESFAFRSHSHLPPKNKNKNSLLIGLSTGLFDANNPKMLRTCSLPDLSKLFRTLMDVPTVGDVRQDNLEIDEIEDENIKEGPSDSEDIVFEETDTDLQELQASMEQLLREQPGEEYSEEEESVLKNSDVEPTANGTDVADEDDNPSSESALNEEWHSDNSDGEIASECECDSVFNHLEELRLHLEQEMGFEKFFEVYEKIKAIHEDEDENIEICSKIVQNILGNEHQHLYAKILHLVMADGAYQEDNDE
# [13] = molecular target: T5, Serine/threonine-protein kinase Nek1 (Homo sapiens); conditions: at 1 µM
# [14] = molecular target: T6, Serine/threonine-protein kinase Nek2 (Homo sapiens) (UniProt P51955); conditions: at 0.1 µM
# T6 sequence (whole entry): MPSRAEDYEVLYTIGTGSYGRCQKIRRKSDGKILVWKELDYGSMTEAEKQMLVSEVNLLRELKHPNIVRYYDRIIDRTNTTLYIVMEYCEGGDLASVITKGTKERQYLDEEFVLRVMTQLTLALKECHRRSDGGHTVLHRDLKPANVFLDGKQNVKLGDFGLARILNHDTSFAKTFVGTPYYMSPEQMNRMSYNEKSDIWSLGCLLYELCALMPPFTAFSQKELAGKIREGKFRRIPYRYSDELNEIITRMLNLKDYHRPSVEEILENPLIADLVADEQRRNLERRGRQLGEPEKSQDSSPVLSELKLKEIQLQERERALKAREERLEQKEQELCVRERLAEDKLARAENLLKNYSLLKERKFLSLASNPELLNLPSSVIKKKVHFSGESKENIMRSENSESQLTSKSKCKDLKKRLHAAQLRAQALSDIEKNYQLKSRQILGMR
# [15] = molecular target: T6, Serine/threonine-protein kinase Nek2 (Homo sapiens); conditions: at 1 µM
# [16] = molecular target: Serine/threonine-protein kinase Nek6 (Homo sapiens) (UniProt Q9HC98); conditions: at 0.1 µM
# [17] = molecular target: Serine/threonine-protein kinase Nek6 (Homo sapiens) (UniProt Q9HC98); conditions: at 1 µM
# [18] = molecular target: Serine/threonine-protein kinase Nek7 (Homo sapiens) (UniProt Q8TDX7); conditions: at 0.1 µM
# [19] = molecular target: Serine/threonine-protein kinase Nek7 (Homo sapiens) (UniProt Q8TDX7); conditions: at 1 µM
# [20] = molecular target: T7, Serine/threonine-protein kinase Nek9 (Homo sapiens) (UniProt Q8TD19); conditions: at 0.1 µM;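 also: reported value is the mean percent inhibition of NEK9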
# T7 sequence (whole entry): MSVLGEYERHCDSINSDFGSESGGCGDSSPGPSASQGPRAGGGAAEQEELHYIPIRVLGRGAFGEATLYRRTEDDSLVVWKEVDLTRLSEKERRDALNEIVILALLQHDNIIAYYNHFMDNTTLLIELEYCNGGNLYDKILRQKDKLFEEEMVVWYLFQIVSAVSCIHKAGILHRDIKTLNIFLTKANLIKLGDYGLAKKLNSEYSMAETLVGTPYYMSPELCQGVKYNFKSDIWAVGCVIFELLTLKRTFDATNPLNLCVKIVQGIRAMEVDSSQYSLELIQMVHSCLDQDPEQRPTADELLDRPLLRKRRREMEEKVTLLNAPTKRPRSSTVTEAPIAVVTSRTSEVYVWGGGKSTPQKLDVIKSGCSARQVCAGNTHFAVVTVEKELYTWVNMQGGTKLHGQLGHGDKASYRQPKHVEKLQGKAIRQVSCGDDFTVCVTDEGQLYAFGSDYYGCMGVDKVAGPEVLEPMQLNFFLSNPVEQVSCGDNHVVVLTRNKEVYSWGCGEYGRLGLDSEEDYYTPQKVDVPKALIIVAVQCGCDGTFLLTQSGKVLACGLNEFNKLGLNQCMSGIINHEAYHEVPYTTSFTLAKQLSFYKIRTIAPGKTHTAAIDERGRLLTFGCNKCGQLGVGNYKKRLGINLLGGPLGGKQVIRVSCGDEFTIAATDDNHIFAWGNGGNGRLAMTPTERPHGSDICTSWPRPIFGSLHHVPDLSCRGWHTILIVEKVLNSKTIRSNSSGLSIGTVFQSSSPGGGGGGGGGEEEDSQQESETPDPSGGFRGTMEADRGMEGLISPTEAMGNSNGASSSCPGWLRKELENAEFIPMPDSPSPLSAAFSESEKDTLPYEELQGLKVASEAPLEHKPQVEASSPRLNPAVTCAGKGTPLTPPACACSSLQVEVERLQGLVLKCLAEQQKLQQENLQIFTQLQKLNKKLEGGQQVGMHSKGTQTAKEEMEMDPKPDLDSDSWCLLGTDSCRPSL
# Serine/threonine-protein kinase Nek7 (Homo sapiens), sequence (Q8TDX7 whole entry, looked up): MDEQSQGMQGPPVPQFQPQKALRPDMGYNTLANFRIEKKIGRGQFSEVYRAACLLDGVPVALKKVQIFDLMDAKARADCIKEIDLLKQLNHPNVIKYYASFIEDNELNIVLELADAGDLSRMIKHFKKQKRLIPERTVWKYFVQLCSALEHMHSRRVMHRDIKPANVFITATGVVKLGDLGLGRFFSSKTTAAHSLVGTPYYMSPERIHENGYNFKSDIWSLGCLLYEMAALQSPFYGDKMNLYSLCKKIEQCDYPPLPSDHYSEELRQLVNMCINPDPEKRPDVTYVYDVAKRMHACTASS
# Serine/threonine-protein kinase Nek6 (Homo sapiens), sequence (Q9HC98 whole entry): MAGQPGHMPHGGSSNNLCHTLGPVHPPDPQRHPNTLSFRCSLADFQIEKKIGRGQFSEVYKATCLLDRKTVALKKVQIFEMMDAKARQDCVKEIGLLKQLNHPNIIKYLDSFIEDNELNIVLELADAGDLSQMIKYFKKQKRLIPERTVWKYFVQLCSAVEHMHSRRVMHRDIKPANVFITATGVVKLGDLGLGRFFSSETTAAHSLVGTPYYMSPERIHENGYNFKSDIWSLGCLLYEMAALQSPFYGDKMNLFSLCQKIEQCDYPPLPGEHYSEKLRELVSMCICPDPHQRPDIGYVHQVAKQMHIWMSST
# Casein kinase II subunit alpha (Homo sapiens), sequence (P68400 whole entry, looked up): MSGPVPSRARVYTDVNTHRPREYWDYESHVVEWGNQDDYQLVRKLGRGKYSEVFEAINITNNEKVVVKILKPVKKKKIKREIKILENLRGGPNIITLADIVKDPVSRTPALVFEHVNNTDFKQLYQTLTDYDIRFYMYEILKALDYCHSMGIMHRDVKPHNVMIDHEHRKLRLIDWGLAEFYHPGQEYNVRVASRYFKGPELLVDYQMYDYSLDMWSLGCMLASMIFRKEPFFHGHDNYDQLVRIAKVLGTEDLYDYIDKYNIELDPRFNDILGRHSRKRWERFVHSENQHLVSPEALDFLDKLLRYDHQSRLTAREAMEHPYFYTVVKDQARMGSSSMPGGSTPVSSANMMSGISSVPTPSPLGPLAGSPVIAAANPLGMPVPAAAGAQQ
# Sphingosine kinase 1 (Homo sapiens), sequence (Q9NYA1 whole entry): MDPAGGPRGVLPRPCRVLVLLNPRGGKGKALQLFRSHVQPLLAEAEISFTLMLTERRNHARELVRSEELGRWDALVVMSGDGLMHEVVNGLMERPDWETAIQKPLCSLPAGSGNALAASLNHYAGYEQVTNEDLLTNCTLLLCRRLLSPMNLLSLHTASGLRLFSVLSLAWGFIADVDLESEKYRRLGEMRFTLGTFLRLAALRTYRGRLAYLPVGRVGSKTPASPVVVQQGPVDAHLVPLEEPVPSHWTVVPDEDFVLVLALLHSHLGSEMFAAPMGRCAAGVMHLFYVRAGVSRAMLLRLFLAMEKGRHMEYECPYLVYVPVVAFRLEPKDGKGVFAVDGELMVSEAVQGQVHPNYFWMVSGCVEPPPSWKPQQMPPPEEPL
smiles,measurement,setting,value
O=C(O[C@H]1CN[C@H](C#Cc2cc3ncnc(Nc4ccc5c(cnn5Cc5ccccc5)c4)c3s2)C1)N1CCOCC1,inhibition,[1],-0.72%
same,inhibition,[2],0.71%
same,inhibition,[3],-0.03%
same,inhibition,[4],-2.6%
same,inhibition,[5],1.05%
same,inhibition,[6],1.12%
same,inhibition,[7],-2.78%
same,inhibition,[8],-1.3%
same,inhibition,[9],-0.9%
same,inhibition,[10],-7.28%
same,inhibition,[11],2.35%
same,inhibition,[12],1.14%
same,inhibition,[13],-0.05%
same,inhibition,[14],0.17%
same,inhibition,[15],0.04%
same,inhibition,[16],-0.55%
same,inhibition,[17],1.2%
same,inhibition,[18],-1.22%
same,inhibition,[19],1.45%
same,inhibition,[20],-1.71%
